Consider 23 compounds from PubChem BioAssay AID1489 (National Center for Advancing Translational Sciences (NCATS), 2009).

Inconclusive results are not listed. A call without a number means that no potency is given here. The source made the active and inactive calls. The call rests on the fitted dose curve; in most records, active means well fitted antagonist curve with a large enough effect in the main read-out, with a control signal flat; inconclusive means small, poorly fitted or top-dose-only effect; inactive means no such curve, though single readings can be large or run the other way.

The target of the test is Neuropeptide S receptor (Homo sapiens) (UniProt Q6W5P4). Kind of test: Confirmation Concentration-Response Assay for Antagonists of the Neuropeptide S Receptor: Calcium Signal Transduction. Conditions: CHO-NPSR cells, NPS-induced calcium flux, FDSS; series mostly up to 19.3 µM. The method, boiled down:
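CHO cells stably expressing human NPSR, loaded with calcium dye; compounds added, then stimulated with NPS (60 nM in stimulation reagent). Fluorescence (Ex 480, Em 520–560 nm) recorded kinetically on FDSS; AC50 from Hill fit.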
(Calcium assays in cells follow changes in intracellular calcium, usually with a dye or a luminescent sensor.)

Chain of Neuropeptide S receptor (Homo sapiens) (Q6W5P4 whole entry, looked up): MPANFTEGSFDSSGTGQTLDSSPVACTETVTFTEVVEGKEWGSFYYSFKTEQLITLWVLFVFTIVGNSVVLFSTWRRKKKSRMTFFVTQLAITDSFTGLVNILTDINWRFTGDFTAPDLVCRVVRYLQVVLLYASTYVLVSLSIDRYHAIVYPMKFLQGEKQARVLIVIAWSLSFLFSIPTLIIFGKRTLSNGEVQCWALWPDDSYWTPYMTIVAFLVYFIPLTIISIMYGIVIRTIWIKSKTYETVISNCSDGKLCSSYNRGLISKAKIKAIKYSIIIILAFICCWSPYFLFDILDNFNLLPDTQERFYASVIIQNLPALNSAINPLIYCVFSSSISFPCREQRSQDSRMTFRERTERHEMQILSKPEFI

`C/C(=N\NC(=S)NC1CCCCC1)c1c(F)cccc1F`: the Potency entry was “inactive”.

Take `Cc1ccc(Cn2cc(SCC(=O)Nc3nccs3)c3ccccc32)cc1`: the Potency entry was “inactive”.

As to `NC(=O)OCC(COC(N)=O)c1ccccc1`, the Potency result was “inactive”.

For `N#CC(C#N)=c1ccc2c(c1)NC1(CCCCC1)N=2`, the Potency result was “inactive”.

`O=C(Nc1nccs1)C1CCCN1S(=O)(=O)c1ccc(Cl)cc1` (stereo not drawn): the Potency entry was “inactive”.

On to `Cc1nnc(NC(=O)c2cccc(S(=O)(=O)N3CCc4ccccc43)c2)s1`, for which the Potency result was “inactive”.

As to `COc1cccc(N2CCN(c3ncnc4c3[nH]c3ccc(F)cc34)CC2C)c1` (stereo not drawn), the Potency was 0.631 µM (active).

`CC1CCCc2sc3nc(N4CCN(CCO)CC4)n4ncnc4c3c21` (stereo not drawn): the Potency result was “inactive”.

With `CCOC(=O)C1CCCN(c2ncnc3c2oc2ccccc23)C1` (stereo not drawn), the Potency is 12.6 µM (active).

`COc1ccc(-c2cc(N)n(S(=O)(=O)c3c(F)c(F)c(F)c(F)c3F)n2)cc1OC`: the Potency is 7.08 µM (active).

`CCC(C)(C)NC(=O)Cc1ccc(C)cc1`: the Potency result is “inactive”.

For the compound `Cn1nc(-c2ccc(Cl)cc2)nc2c(=O)n(C)c(=O)nc1-2`, the Potency entry is “inactive”.

Regarding `Cc1ccc(Nc2cc(C)nn2-c2nc(C)cc(C)n2)cc1`, the Potency entry was “inactive”.

In the case of `COc1ccc(NC(=O)/C(Cl)=C(/Cl)S(=O)Cc2ccc(C)cc2)cn1` (stereo not drawn), the Potency was 2.24 µM (active).

Consider `CCN(CC)S(=O)(=O)c1ccc2c(c1)nc(SC(C)C(N)=O)n2-c1ccc(OC)cc1` (stereo not drawn), for which the Potency entry is “inactive”.

As to `N=C1c2ccccc2CN1c1ccc(N2CCOCC2)c(S(=O)(=O)Nc2ccc(Cl)cc2)c1`, the Potency was 1.41 µM (active).

In the case of `O=C1CC(NCc2ccncc2)C(=O)N1c1ccccc1` (stereo not drawn), the Potency result is “inactive”.

Consider `c1ccc(-c2ccc(-c3nc(-c4cccnc4)no3)cc2)cc1`, for which the Potency entry is “inactive”.

For `COCCCn1cnc2c(c1=O)c1nc3ccccc3nc1n2CCc1ccccc1`, the Potency result is “inactive”.

Consider `O=C(COC(=O)c1ccccc1C(=O)c1ccc(Cl)c([N+](=O)[O-])c1)NC1CCCCCC1`, for which the Potency is 4.47 µM (active).

For the compound `O=C(/C=C/c1ccco1)NC(=S)Nc1nc(-c2ccc3ccccc3c2)cs1`, the Potency entry was “inactive”.

Consider `COc1cc(/C=C2\SC(c3ccc(C)cc3)=NC2=O)cc(OC)c1O`, for which the Potency result was “inactive”.

Regarding `CC(C)Cc1nc(N2CCN(C(=O)c3ccccc3)CC2)c(C#N)c2c1CCC2`, the Potency result was “inactive”.
